Results as given in PubChem BioAssay (NCI).
This is part of a sample that, as a whole, favours compounds with a hit. Of some 83,000 tested, about 20% had one in any assay.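 Step 1: grow cells in 96-well plates. Step 2: add test compound at a single concentration. Step 3: incubate 48 h. Step 4: record percent growth.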 Activity calls are given as the source filed them. The calls were made as follows: active = growth percent below 10; inactive = the rest.

How the values were obtained:
Test in all cases: NCI-60 one-dose screen, 48 h (100 = growth as untreated, 0 = no growth, -100 = all killed)
Details in all cases: 10 µM
HCT-15 colon = test system: HCT-15 colon
HT29 colon = test system: HT29 colon
SNB-75 CNS = test system: SNB-75 CNS
SNB-19 CNS = test system: SNB-19 CNS
U251 CNS = test system: U251 CNS
PC-3 prostate = test system: PC-3 prostate
SK-MEL-5 melanoma = test system: SK-MEL-5 melanoma
UACC-62 melanoma = test system: UACC-62 melanoma
LOX IMVI melanoma = test system: LOX IMVI melanoma
SK-MEL-28 melanoma = test system: SK-MEL-28 melanoma

Measured: growth

Cn1c(=O)c2[nH]c(C(O)c3ccc(Cl)cc3)nc2n(C)c1=O (stereo not given)
inactive: HCT-15 colon 102% | HT29 colon 105% | SNB-75 CNS 80.2% | SNB-19 CNS 95.8% | U251 CNS 99.5% | PC-3 prostate 87.9% | SK-MEL-5 melanoma 107% | UACC-62 melanoma 93.6% | LOX IMVI melanoma 96.6% | SK-MEL-28 melanoma 108%

Nc1ccc(Sc2ccc3c4c2cccc4c(=O)n2c4ccccc4nc32)cc1
inactive: HCT-15 colon 40.5% | HT29 colon 66.7% | SNB-75 CNS 43.7% | SNB-19 CNS 46.3% | U251 CNS 39.9% | PC-3 prostate 50.4% | SK-MEL-5 melanoma 39.4% | UACC-62 melanoma 31.9% | LOX IMVI melanoma 29.2% | SK-MEL-28 melanoma 73.7%

CCOC(=O)c1c(O)c2cc(-c3ccccc3)nc(OCC)c2c(=O)n1C
inactive: HCT-15 colon 82.7% | HT29 colon 107% | SNB-75 CNS 95.6% | SNB-19 CNS 91.5% | U251 CNS 97.3% | PC-3 prostate 14.3% | SK-MEL-5 melanoma 86.7% | UACC-62 melanoma 99.9% | LOX IMVI melanoma 98.7% | SK-MEL-28 melanoma 84.8%

Cc1ccc(Cl)cc1Nc1nc(C(F)(F)F)ccc1C(=O)N/N=C/c1c(Cl)cccc1Cl
inactive: HCT-15 colon 10.4% | HT29 colon 16.6% | SNB-75 CNS 26.1% | SNB-19 CNS 10.6% | SK-MEL-28 melanoma 18.7%
active: U251 CNS 2.72% | PC-3 prostate -18.2% | SK-MEL-5 melanoma -74.4% | UACC-62 melanoma -17.6% | LOX IMVI melanoma -22.3%

Nc1ccn([C@@H]2O[C@H](COP(=O)(O)O[C@@H]3C[C@H](n4cc(F)c(=O)[nH]c4=O)O[C@@H]3COP(=O)(O)O[C@@H]3C[C@H](n4cc(F)c(=O)[nH]c4=O)O[C@@H]3COP(=O)(O)O[C@@H]3C[C@H](n4cc(F)c(=O)[nH]c4=O)O[C@@H]3COP(=O)(O)O[C@@H]3C[C@H](n4cc(F)c(=O)[nH]c4=O)O[C@@H]3COP(=O)(O)O[C@@H]3C[C@H](n4cc(F)c(=O)[nH]c4=O)O[C@@H]3COP(=O)(O)O[C@@H]3C[C@H](n4cc(F)c(=O)[nH]c4=O)O[C@@H]3COP(=O)(O)O[C@@H]3C[C@H](n4cc(F)c(=O)[nH]c4=O)O[C@@H]3COP(=O)(O)O[C@@H]3C[C@H](n4cc(F)c(=O)[nH]c4=O)O[C@@H]3COP(=O)(O)O[C@@H]3C[C@H](n4cc(F)c(=O)[nH]c4=O)O[C@@H]3COP(=O)(O)O[C@@H]3C[C@H](n4cc(F)c(=O)[nH]c4=O)O[C@@H]3COP(=O)(O)OCCOCCOCCOCCOCCOCCO)[C@H](O)C2O)c(=O)n1 (stereo not given in full)
active: SK-MEL-5 melanoma 2.12%
inactive: HCT-15 colon 44.6% | HT29 colon 47.1% | SNB-75 CNS 86.3% | SNB-19 CNS 56.6% | U251 CNS 30.3% | PC-3 prostate 56.1% | UACC-62 melanoma 25.6% | LOX IMVI melanoma 25.2% | SK-MEL-28 melanoma 52.3%

COc1cccc2c1O/C(=C\c1ccc([N+](=O)[O-])s1)C2=O
active: HCT-15 colon 8.57%
inactive: HT29 colon 77.3% | SNB-75 CNS 81.5% | SNB-19 CNS 86.6% | U251 CNS 45.2% | PC-3 prostate 32.9% | SK-MEL-5 melanoma 73.7% | UACC-62 melanoma 35.9% | LOX IMVI melanoma 40.6% | SK-MEL-28 melanoma 78.4%

Cc1cc(C)c(/C=C2\C(=O)Nc3ccc(NC(=O)CCCCCCC(=O)NO)cc32)[nH]1
active: SNB-75 CNS -1.02% | U251 CNS 4% | PC-3 prostate 5.9% | SK-MEL-5 melanoma 6.38% | UACC-62 melanoma -12.3% | LOX IMVI melanoma 7.92%
inactive: HCT-15 colon 86% | HT29 colon 11.4% | SNB-19 CNS 31.2% | SK-MEL-28 melanoma 24%

COc1cccc(C(=O)NNc2nc(N3CCN(C4CCCCC4)CC3)nc(N3CCN(C(c4ccccc4)c4ccccc4)CC3)n2)c1
inactive: HCT-15 colon 25.4% | HT29 colon 24% | SNB-75 CNS 63.6% | SNB-19 CNS 47.7% | U251 CNS 32.6% | PC-3 prostate 21% | UACC-62 melanoma 39.6% | SK-MEL-28 melanoma 64.3%
active: SK-MEL-5 melanoma -85.1% | LOX IMVI melanoma 7.83%

S=c1c2ncccc2c(-c2ccccn2)nn1Cc1ccccn1
inactive: HCT-15 colon 98.9% | HT29 colon 93.7% | SNB-75 CNS 77.1% | SNB-19 CNS 103% | U251 CNS 95% | PC-3 prostate 73.8% | SK-MEL-5 melanoma 105% | UACC-62 melanoma 104% | LOX IMVI melanoma 94.8% | SK-MEL-28 melanoma 117%

O=C(NNc1nc(N2CCCC2)nc(N2CCCC2)n1)c1ccccc1
inactive: HCT-15 colon 108% | HT29 colon 102% | SNB-75 CNS 88.7% | SNB-19 CNS 99.6% | U251 CNS 98.5% | PC-3 prostate 101% | SK-MEL-5 melanoma 110% | UACC-62 melanoma 99.3% | LOX IMVI melanoma 110% | SK-MEL-28 melanoma 106%

NCCNc1ccc2cc(-c3nc4ccccc4[nH]3)c(=O)oc2c1
inactive: HCT-15 colon 79.4% | HT29 colon 108% | SNB-75 CNS 85.1% | SNB-19 CNS 105% | U251 CNS 94.9% | PC-3 prostate 79.7% | SK-MEL-5 melanoma 93.5% | UACC-62 melanoma 87.4% | LOX IMVI melanoma 85% | SK-MEL-28 melanoma 93.7%

COc1ccc(/C(CS(=O)(=O)c2ccccc2)=N\O)cc1
inactive: HCT-15 colon 99.4% | HT29 colon 106% | SNB-75 CNS 87% | SNB-19 CNS 101% | U251 CNS 93.9% | PC-3 prostate 104% | SK-MEL-5 melanoma 95.8% | UACC-62 melanoma 95.1% | LOX IMVI melanoma 111% | SK-MEL-28 melanoma 100%

CC(C)CCN(CCCNc1c2c(nc3cc(Cl)ccc13)CCCC2)CCC(C)C
inactive: HCT-15 colon 44.5% | HT29 colon 23% | SNB-75 CNS 84.4% | SNB-19 CNS 90.6% | U251 CNS 59.4% | PC-3 prostate 56.8% | SK-MEL-5 melanoma 57.8% | UACC-62 melanoma 82.8% | LOX IMVI melanoma 51% | SK-MEL-28 melanoma 83.4%
